# Measured values from PubChem BioAssay (NCATS).
# Unmarked numbers belong to inactive results.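 How the source made its calls: active means compounds whose dose series gives a full or clear partial fitted curve of increased nuclear translocation; inconclusive means weak partial curve or effect only at the top dose; inactive means no dose-dependent translocation response.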
# Biological target: Glucocorticoid receptor (Homo sapiens) (UniProt P04150)
# Test: GR-GFP Redistribution (AID 450)
# Conditions: U2OS GR-GFP nuclear translocation, laser cytometry, 2 h; series mostly up to 20.6 µM
# Potency means the concentration at half of the fitted maximal effect.
# Sequence of Glucocorticoid receptor (Homo sapiens) (P04150 whole entry, looked up): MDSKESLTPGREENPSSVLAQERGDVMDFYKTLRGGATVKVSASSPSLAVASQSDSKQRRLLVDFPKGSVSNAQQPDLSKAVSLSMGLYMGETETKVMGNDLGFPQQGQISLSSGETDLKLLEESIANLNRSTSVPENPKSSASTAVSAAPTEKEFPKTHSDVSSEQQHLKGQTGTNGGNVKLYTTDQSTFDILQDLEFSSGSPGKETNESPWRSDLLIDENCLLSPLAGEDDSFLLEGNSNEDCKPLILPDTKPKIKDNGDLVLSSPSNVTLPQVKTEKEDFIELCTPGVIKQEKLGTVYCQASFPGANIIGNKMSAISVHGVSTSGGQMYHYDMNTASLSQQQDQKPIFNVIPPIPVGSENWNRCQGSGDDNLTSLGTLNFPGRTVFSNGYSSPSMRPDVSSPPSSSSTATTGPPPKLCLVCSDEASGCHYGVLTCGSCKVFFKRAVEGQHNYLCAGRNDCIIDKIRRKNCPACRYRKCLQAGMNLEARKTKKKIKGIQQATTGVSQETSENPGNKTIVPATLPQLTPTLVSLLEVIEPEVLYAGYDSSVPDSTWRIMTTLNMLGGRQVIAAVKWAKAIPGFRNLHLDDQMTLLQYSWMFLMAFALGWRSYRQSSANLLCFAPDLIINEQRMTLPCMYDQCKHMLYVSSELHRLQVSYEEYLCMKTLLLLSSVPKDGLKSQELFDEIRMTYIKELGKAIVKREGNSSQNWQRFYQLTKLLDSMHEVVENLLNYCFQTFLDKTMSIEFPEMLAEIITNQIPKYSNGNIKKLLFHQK
row,SMILES,Potency [µM]
1,CC(C)OC(=O)c1nn2c(C(F)(F)F)cc(-c3ccc(Br)o3)nc2c1Br,> 20.6
2,Cc1cc(Nc2ccc3ccccc3c2)n2ncnc2n1,> 20.6
3,O=C1CC(NCc2ccc3c(c2)OCO3)C(=O)N1Cc1ccc2c(c1)OCO2 (stereo not given),> 20.6
4,Cc1cc(C)n(C2CCCCC2OC(=O)c2ccccc2)n1 (stereo not given),> 20.6
5,CC1(C)Cc2c(C#N)c(SCC(=O)c3ccccc3)nc(N3CCOCC3)c2CS1,> 20.6
6,Cc1c(O)c(CN2CCCC2)cc2c1oc(=O)c1ccccc12,> 20.6
7,COc1ccc(N2CCN(c3oc(COc4ccc(Cl)cc4)nc3C#N)CC2)cc1,> 20.6
8,CCCCNC(=O)c1c(N)n(/N=C/c2cccnc2)c2nc3ccccc3nc12,> 20.6
9,COc1ccc(/C=C/C2=NC(=C\N(C)C)/C(=O)O2)cc1,> 20.6
10,CCN(CC)c1nc(-c2cccc(OC)c2O)nc2ccccc12,> 20.6
11,CC1(C)Cc2nc(NCCCO)c(C#N)cc2CO1,> 20.6
12,CCOC(=O)c1[nH]c2cc(OC)c(OC)cc2c1NC(=O)C(C)N1CCN(Cc2ccccc2)CC1 (stereo not given),> 20.6
13,CC1(C)CC(=O)C(C=NCCN2CCN(CCc3ccccc3)CC2)=C(O)C1,> 20.6
14,COc1ccc2c(c1OC)C(=O)N1c3ccccc3C(=O)N(c3ccccc3)C21 (stereo not given),> 20.6
15,Cc1ccc(S(=O)(=O)c2cc3c(=O)n4cccc(C)c4nc3n(CC3CCCO3)c2=N)cc1 (stereo not given),> 20.6
